Source: PubChem BioAssay (National Center for Advancing Translational Sciences (NCATS))
In the library only some 12% were active in any assay of this set; here they are far more common.
SARS PLP yeast: qHTS of Yeast-based Assay for SARS-CoV PLP | AID 485353, 2010 | S. cerevisiae expressing SARS-CoV PLpro, growth rescue | 330,000 compounds, 0.19% hits | Potency, µM (highest dose often 32.9 µM), most hits filed as activators; calls by dose curve; also: nearly all actives have a fitted effect of over 55% in size
Pf growth 96h: Primary qHTS for delayed death inhibitors of the malarial parasite plastid, 96 hour incubation; P. falciparum luciferase reporter growth, 96 h; Potency, µM (highest dose often 28.7 µM), most hits filed as inhibitors; 320,000 compounds, 6.9% hits
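Plates of compound plus infected erythrocytes (2% hematocrit, 0.05% parasitemia final) incubate 96 hours, 37 C, 5% CO2. Detection reagent added; reduced luminescence from the parasites' luciferase reporter flags inhibition.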
Sm TGR inh: qHTS Assay for the Inhibitors of Schistosoma Mansoni Peroxiredoxins | Schistosoma mansoni thioredoxin glutathione reductase (TGR), Q962Y6 | Potency, µM (doses to about 114 µM), most hits filed as inhibitors | 360,000 compounds, 3% hits | purified TGR, DTNB reduction, TNB absorbance 405 nm; also: nearly all actives have a fitted effect of over 60% in size
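TGR 20 nM + NADPH 100 uM (dispensed conc.), cpd preinc 15 min RT; start with NADPH (500 uM addition) then DTNB (15 mM addition). Kinetic TNB absorbance, 405 nm filter. Four-parameter Hill fit across titration.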
Pf growth 48h: Primary qHTS for delayed death inhibitors of the malarial parasite plastid, 48 hour incubation. P. falciparum luciferase growth in erythrocytes, 48 h. Potency, µM (series often up to 28.7 µM), most hits filed as inhibitors. 310,000 compounds, 5.9% hits. AID 504832, 2011
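Growth was read as firefly luciferase luminescence after a 48 h, 37 C, 5% CO2 exposure of compounds to reporter-bearing P. falciparum cultures (0.1% parasitemia, 2% hematocrit final) in Albumax-supplemented RPMI 1640.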
Of the large screens only hits and unclear results are named; the others gave an inactive call. Unless noted, calls follow the shape of the dose curve; as a rule, active = well fitted curve in the direction sought with a large enough effect; inconclusive = small, poorly fitted or top-dose-only effect, or another doubt; inactive = no such curve, though single readings can be large; an effect the other way counts as inactive or inconclusive.

O=[N+]([O-])c1ccc(N/N=C/c2cn(-c3ccccc3)nc2-c2ccccc2)cc1	Pf growth 96h 4.7µM, Pf growth 48h 13µM
O=C1C(=O)N(CCS(=O)(=O)c2ccccc2)c2ccc(F)cc21	Pf growth 96h 9.3µM, Pf growth 48h inconclusive
COc1ccc(C2c3c(ncn(Cc4ccco4)c3=N)Oc3ccc4ccccc4c32)cc1 (centres undefined)	Pf growth 96h inconclusive, Pf growth 48h inconclusive
CCOC(=O)[C@@H]1[C@H]2COc3ccc(Br)cc3[C@@H]2N2C(=O)N(c3ccc(C(F)(F)F)cc3)C(=O)[C@@]12C	Pf growth 96h 9.28µM, Pf growth 48h inconclusive
COC(=O)c1ccccc1NC(=O)C(C)Oc1ccccc1 (centres undefined)	Pf growth 48h 7.38µM
CCOC(=O)N1CCN(C(=O)Cc2ccc(-n3c(=O)[nH]c4ccccc4c3=O)cc2)CC1	Pf growth 96h 9.3µM
O=C(NCCCN1CCCC1)C1CCN(C(=O)c2cc3sccc3n2Cc2ccc(F)cc2)CC1	Pf growth 96h 10.4µM (no result: Pf growth 48h)
O=c1c2c(-c3cccs3)csc2ncn1-c1ccccc1	Pf growth 96h 12µM
CCNc1nc(NCC)nc(N/N=C/c2cc(OC)c(OC)c(OC)c2)n1	Pf growth 48h inconclusive
Cc1cccc(N2CCN(Cc3nnc(-c4cccc(Br)c4)o3)CC2)c1C	none (no result: SARS PLP yeast, Pf growth 96h, Pf growth 48h)
Cc1ccc(-c2nc3ccccc3[nH]2)cc1NC(=O)COc1ccccc1[N+](=O)[O-]	none (no result: SARS PLP yeast, Pf growth 96h, Pf growth 48h)
CCC(=O)Nc1cc(-c2cc3ccccc3oc2=O)ccc1OC	Pf growth 96h 2.94µM
COc1ccc(CNC(=O)COC(=O)c2cc(S(=O)(=O)N3CCOCC3)ccc2O)cc1OC	none (no result: Pf growth 96h, Sm TGR inh, Pf growth 48h)
FC(F)(F)c1ccc(Sc2nnc(-c3cccs3)n2CC2CCCO2)nc1 (centres undefined)	none (no result: Pf growth 96h)
C#CCOCCOCCOCCNc1nc(N2CCN(C(=O)[C@H](CCC(=O)O)n3cc(C(N)Cc4ccc(O)cc4)nn3)CC2)nc(N2CCN(C(=O)[C@H](CCC(=O)O)n3cc(C(N)CC(C)C)nn3)CC2)n1 (some centres undefined)	Sm TGR inh 35µM
CCC(NC(=O)COc1cc2c(c3oc(=O)c(C)c(C)c13)CCC(C)(C)O2)C(=O)O (centres undefined)	Pf growth 96h inconclusive
CCOC(=O)CN1c2ccccc2NC(=O)CC1C (centres undefined)	Sm TGR inh 32µM (no result: Pf growth 48h)
C/C(=N\NC(N)=S)C12CC3CC(CC(C3)C1)C2	Pf growth 96h 5.2µM (no result: Pf growth 48h)
Cc1ccc2c(=O)c(C(=O)c3ccc(F)cc3)cn(CC(=O)NCc3ccccc3)c2n1	none (no result: SARS PLP yeast, Pf growth 96h, Pf growth 48h)
CCOC(=O)c1c(C)[nH]c(C(=O)OC(C)C(=O)Nc2ccccc2OC)c1C (centres undefined)	Pf growth 96h inconclusive
Cc1cc2nc(-c3ccc(SCC(=O)N4CCN(C(=O)c5ccco5)CC4)nc3)[nH]c2cc1C	Sm TGR inh 10µM, Pf growth 48h inconclusive
Cc1ccc(NC(=O)c2cnn(-c3ccc(C)c(C)c3)c2C2CCN(C(=O)OC(C)(C)C)CC2)c(C)c1	none (no result: SARS PLP yeast, Pf growth 96h, Pf growth 48h)
Cc1cccc(NC(=O)Cn2c(=O)n(Cc3ccccc3)c(=O)c3oc4ccccc4c32)c1C	none (no result: SARS PLP yeast, Pf growth 96h, Pf growth 48h)
COc1ccc(OC)c(/C=N/N(CCC#N)C2=NS(=O)(=O)c3ccccc32)c1	Pf growth 96h inconclusive
Cc1ccc(C(=O)CSc2nnc(COc3cccc4cccnc34)o2)cc1	Pf growth 96h 3.3µM, Pf growth 48h inconclusive
CC1=C(C(=O)Nc2ccccc2)C(c2ccccc2)n2nc(-c3ccco3)nc2N1 (centres undefined)	none (no result: SARS PLP yeast, Pf growth 96h, Pf growth 48h)
Cc1ccc(C)c(NC(=O)CSc2nc(=O)n(Cc3ccncc3)c3c2CCC3)c1	none (no result: SARS PLP yeast, Pf growth 96h, Pf growth 48h)
COC(=O)C1=C(c2ccc(-c3ccccc3)c(F)c2)C[C@@H]2CC[C@H]1N2C(=O)NC(C)C	Pf growth 96h inconclusive, Pf growth 48h inconclusive
Cc1ccc(-n2c3c(cc(C(=O)NCc4ccco4)c2=O)C(=O)CC(C)(C)C3)cc1	Pf growth 96h 0.47µM, Sm TGR inh 22µM, Pf growth 48h inconclusive
CON(C)S(=O)(=O)c1cccc(C(=O)Oc2ccc(N(C)S(=O)(=O)c3ccccc3)cc2)c1	none
COc1cc2c(cc1OC)CN(C(=O)c1ccc(OC)c(S(=O)(=O)N3CCCC3)c1)CC2	Pf growth 96h inconclusive, Pf growth 48h 11.7µM
COc1ccc(CNC(=O)c2noc(C(C)C)c2[N+](=O)[O-])cc1	Pf growth 96h 1.9µM
CCOC(=O)c1ccc(NS(=O)(=O)c2c(C)nc3sccn3c2=O)cc1	Pf growth 96h 10µM
Cc1nn(C)cc1CNC(=O)/C=C/c1cnn(C)c1	none
Cc1c(C)c2c(OCC(=O)N3CCC(O)CC3)cc3c(c2oc1=O)CCC(C)(C)O3	Pf growth 96h 7.4µM, Pf growth 48h 13µM
O=C1NCCCC1C(=O)N1CCN(C(=O)C2CCCNC2=O)CC1 (centres undefined)	Pf growth 48h 11.7µM
CCc1nnc(N/N=C/c2ccc(-c3ccc([N+](=O)[O-])cc3)o2)n1N	Pf growth 96h inconclusive, Pf growth 48h 11.7µM
OCCOCCn1c(-c2ccccc2)nc(=S)c2c1CCCC2	Pf growth 96h 10µM, Sm TGR inh inconclusive (no result: Pf growth 48h)
CC1CCCCN1Cc1c(O)ccc2c(=O)c(-c3ccc(Cl)cc3)c(C(F)(F)F)oc12 (centres undefined)	none (no result: SARS PLP yeast, Pf growth 96h, Pf growth 48h)
CC(C)Cn1c(-c2ccco2)csc1=Nc1cccnc1	Pf growth 96h inconclusive, Sm TGR inh 56.2µM, Pf growth 48h 14.7µM
COc1ccc(Cc2nc(-c3cccc(C)c3)no2)cc1	SARS PLP yeast inconclusive, Pf growth 96h 14.7µM (no result: Pf growth 48h)
COc1ccc2c(c1)O[C@@H](c1ccc3c(c1)OCO3)[C@H](OC(=O)Nc1cc(OC)c(OC)c(OC)c1)C2=O	Pf growth 96h inconclusive, Pf growth 48h 13.1µM
CCOC(=O)CN1C(=O)C2(OCCCO2)c2cc(Br)ccc21	Pf growth 96h inconclusive
Cc1ccc2oc(=O)c3cc(C(=O)NCCCN4CCN(C)CC4)sc3c2c1	none
O=C(Nc1ccccc1NC(=O)c1ccco1)c1ccco1	none (no result: Pf growth 96h)
C=Cc1ccc(N=Cc2c(O)ccc3ccccc23)cc1	Sm TGR inh 63.1µM
O=C1NC(=O)N(c2ccccc2)C(=O)/C1=C\c1ccc([N+](=O)[O-])o1	Pf growth 96h inconclusive, Sm TGR inh 8.91µM
CCCCC(=O)Nc1cc(C)c(O)c(-c2nc3ncccc3o2)c1	none (no result: SARS PLP yeast, Pf growth 96h, Pf growth 48h)
CCN(CC)S(=O)(=O)c1ccc(N2CCOCC2)c(NC(=O)C(=O)c2c(-c3ccccc3)cc3ccccn23)c1	Pf growth 48h 6.6µM (no result: Pf growth 96h)
Cc1cc(=O)oc2c3c(cc(OCC(=O)NCc4ccco4)c12)OC(C)(C)CC3	Pf growth 96h 8.3µM, Pf growth 48h inconclusive
Cc1ccc(C(=O)C2CCN(C(=S)NCCCOC(C)C)CC2)cc1	none
CC1CN(S(=O)(=O)c2ccc(C(=O)OCc3ccc(C#N)cc3)cc2)CC(C)O1 (centres undefined)	Pf growth 96h inconclusive, Pf growth 48h inconclusive
O=C1C(=O)c2ccccc2C(O)=C1CCCCl	Pf growth 96h 1.85µM, Sm TGR inh inconclusive, Pf growth 48h 0.828µM
CC(C)(Oc1ccc(Cl)cc1)C(=O)N1CCN(c2ccccn2)CC1	SARS PLP yeast inconclusive, Pf growth 48h 14.7µM (no result: Pf growth 96h)
COC(=O)c1sccc1S(=O)(=O)N(CC(=O)Nc1cc(C)ccc1C)c1ccc(C)c(C)c1	none (no result: SARS PLP yeast, Pf growth 96h, Pf growth 48h)
CCOC(=O)c1ccc(NC(=O)CSc2nc(-c3cccs3)cc(C(F)(F)F)c2C#N)cc1	none (no result: SARS PLP yeast, Pf growth 96h, Pf growth 48h)
COc1ccc(C(=O)Cn2nnc(-c3ccccc3NC(=O)c3ccco3)n2)cc1	Pf growth 48h 8.3µM
COc1ccc(OC)c(NC(=O)c2ccccc2SC)c1	none (no result: Pf growth 96h)
CCN1CCN(c2ccccc2NC(=O)c2ccc(-n3cccn3)cc2)CC1	Pf growth 48h inconclusive
O=C(Nc1cccc(S(=O)(=O)NC2=NCCC2)c1)c1ccc(C(F)(F)F)cc1	none (no result: Pf growth 96h, Sm TGR inh, Pf growth 48h)
CC(C)(C)C1CCC(=NNC(=O)CC(=O)NCc2ccccc2)CC1 (centres undefined)	Pf growth 96h 2.08µM
COc1ccc(-c2nc(-c3ccccc3)c(-c3cc([N+](=O)[O-])ccc3C)[nH]2)cc1O	Pf growth 96h inconclusive, Pf growth 48h 5.22µM
